# Results reported in publication PMC5540273 (PLoS ONE, 2017).
# System: T1, ERK8
# T1 construct: gene MAPK15
# Details: concentration: 1 μM, replicates: in singlicate; n = 1
# 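Also: KINOMEscan kinase panel screen.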
row,Compound,%Inh
1,CCS(=O)(=O)c1ccc(OC)c(Nc2nccc(-c3c(-c4cccc(NC(=O)c5c(F)cccc5F)c4)nn4ncccc34)n2)c1 [GSK326180],0%
2,COc1cc(Nc2nccc(-c3c(-c4cccc(NC(=O)c5c(F)cccc5F)c4)nn4ncccc34)n2)cc(OC)c1OC [GSK327238],0%
3,COc1ccc(-c2coc3ccc(-c4nnc(SCc5ccc(OC)c(C(F)(F)F)c5)o4)cc23)cc1,2%
4,Oc1cc(Nc2ccnc3cc(I)ccc23)ccc1F [GW552771],11%
5,O=c1[nH]cc(-c2ccc(N3CCOCC3)cc2)c2sc(-c3cn[nH]c3)cc12 [GSK2276055],0%
6,FC(F)(F)c1ccc(/C=C/c2cncnc2Nc2ccc3[nH]c(Cc4ccccc4)nc3c2)cc1 [GW709199],21%
7,Nc1ncnc2c1nc(-c1ccccc1)n2-c1ccccc1 [SKF-97293],13%
8,Cn1cc(-c2ccc3c(c2)CCN3C(=O)Cc2cccc(Cl)c2)c2c(N)ncnc21 [GSK2606590],0%
9,Cc1ccc(C(=O)Nc2ccc(Nc3ccnc4cc(-c5nccs5)ccc34)cc2O)cc1.Cl [GW494702],11%
10,COc1cc(Nc2ncc3c(C)nc(-c4cc5ccccc5[nH]4)n3n2)cc(OC)c1OC [GW869516],0%
11,COc1ccc(CNC(=O)NC2CCN(c3ccnc(Nc4ccc(F)cc4)n3)CC2)cc1 [GSK1379788],0%
12,CCn1c(-c2nonc2N)nc2c(C#CC(C)(C)O)nc(OC[C@H](N)c3ccccc3)cc21 [GSK943949],7%
